In the supplement of paper PMC7724964:
± gives the standard deviation of the averaged measurements.

T1: TSG101 1-145 UEV (domain begin residue: 1, domain end residue: 145), Q99816
T1 chain: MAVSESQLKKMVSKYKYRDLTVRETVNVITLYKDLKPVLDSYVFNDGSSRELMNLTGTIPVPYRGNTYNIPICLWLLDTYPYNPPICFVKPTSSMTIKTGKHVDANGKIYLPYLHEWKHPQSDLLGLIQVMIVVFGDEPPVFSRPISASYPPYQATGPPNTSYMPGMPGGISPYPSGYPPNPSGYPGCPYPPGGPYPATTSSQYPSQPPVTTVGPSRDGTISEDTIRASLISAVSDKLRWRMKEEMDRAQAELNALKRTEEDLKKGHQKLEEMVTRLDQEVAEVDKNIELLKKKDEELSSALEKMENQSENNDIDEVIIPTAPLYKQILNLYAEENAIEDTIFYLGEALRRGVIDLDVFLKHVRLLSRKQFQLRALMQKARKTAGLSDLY

T2: UEVLD 1-145 UEV (domain begin residue: 1, domain end residue: 145), Q8IX04
T2 chain: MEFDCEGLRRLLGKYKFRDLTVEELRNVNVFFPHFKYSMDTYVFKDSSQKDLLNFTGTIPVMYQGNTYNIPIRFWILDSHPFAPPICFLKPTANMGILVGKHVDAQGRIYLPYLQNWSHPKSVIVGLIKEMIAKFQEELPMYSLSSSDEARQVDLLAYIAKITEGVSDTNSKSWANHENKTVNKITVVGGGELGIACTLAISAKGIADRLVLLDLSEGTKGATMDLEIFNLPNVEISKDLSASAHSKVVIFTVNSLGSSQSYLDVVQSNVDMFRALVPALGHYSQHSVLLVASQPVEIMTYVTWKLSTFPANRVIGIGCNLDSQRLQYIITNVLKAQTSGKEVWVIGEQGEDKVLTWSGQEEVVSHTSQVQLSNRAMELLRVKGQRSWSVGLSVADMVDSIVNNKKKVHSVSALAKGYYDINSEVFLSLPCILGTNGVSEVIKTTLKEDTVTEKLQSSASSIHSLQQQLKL

T3: UQCRB 8-111 UCR_14kD (domain begin residue: 8, domain end residue: 111), P14927
T3 chain: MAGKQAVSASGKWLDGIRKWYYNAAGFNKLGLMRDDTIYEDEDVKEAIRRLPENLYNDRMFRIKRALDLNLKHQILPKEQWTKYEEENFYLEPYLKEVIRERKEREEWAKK


molecular target: U2AF2 372-475 RRM_1 (domain begin residue: 372, domain end residue: 475), P26368; assay: phage ELISA signal ratio (GST-PRM binding over GST background); higher = stronger binding of peptide-phage to the PRM
Sequence (P26368 whole entry, the tested form may be a part): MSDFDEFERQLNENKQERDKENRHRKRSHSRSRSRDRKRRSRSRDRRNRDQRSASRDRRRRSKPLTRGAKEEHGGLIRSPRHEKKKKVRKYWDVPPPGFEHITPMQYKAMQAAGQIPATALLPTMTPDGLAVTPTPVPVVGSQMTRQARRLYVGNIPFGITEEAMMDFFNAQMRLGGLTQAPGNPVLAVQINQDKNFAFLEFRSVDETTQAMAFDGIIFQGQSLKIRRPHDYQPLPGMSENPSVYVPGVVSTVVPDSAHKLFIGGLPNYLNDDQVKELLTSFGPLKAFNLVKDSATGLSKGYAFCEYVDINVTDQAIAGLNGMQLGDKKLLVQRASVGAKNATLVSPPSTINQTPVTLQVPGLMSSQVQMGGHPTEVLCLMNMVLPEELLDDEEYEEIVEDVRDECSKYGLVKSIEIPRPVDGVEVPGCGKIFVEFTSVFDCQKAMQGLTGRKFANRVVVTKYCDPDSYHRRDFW
Outline: (§1)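 An M13 phage library with randomized hexadecapeptides on the gene-8 major coat protein, each peptide lacking cysteine and flanked by glycine, was selected for five rounds against human peptide recognition domains fused to the C-terminus of glutathione S-transferase (GST) and expressed in 96-well plates. Approximately 48 clones from rounds 4 and 5 went to phage ELISA. The reported value is the ELISA signal on the GST-domain fusion over the signal on GST alone, and positive clones were sequenced.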

Binder | phage ELISA signal ratio
FDRWESRRQSIGLELS | 8.37
FSRWEQRQMQSVGGAG | 6.45
FDKWEQRRSVPMGQVQ | 3.6

molecular target: UBR5 2391-2453 PABP (domain begin residue: 2391, domain end residue: 2453), O95071; assay: as above
Sequence (O95071 whole entry): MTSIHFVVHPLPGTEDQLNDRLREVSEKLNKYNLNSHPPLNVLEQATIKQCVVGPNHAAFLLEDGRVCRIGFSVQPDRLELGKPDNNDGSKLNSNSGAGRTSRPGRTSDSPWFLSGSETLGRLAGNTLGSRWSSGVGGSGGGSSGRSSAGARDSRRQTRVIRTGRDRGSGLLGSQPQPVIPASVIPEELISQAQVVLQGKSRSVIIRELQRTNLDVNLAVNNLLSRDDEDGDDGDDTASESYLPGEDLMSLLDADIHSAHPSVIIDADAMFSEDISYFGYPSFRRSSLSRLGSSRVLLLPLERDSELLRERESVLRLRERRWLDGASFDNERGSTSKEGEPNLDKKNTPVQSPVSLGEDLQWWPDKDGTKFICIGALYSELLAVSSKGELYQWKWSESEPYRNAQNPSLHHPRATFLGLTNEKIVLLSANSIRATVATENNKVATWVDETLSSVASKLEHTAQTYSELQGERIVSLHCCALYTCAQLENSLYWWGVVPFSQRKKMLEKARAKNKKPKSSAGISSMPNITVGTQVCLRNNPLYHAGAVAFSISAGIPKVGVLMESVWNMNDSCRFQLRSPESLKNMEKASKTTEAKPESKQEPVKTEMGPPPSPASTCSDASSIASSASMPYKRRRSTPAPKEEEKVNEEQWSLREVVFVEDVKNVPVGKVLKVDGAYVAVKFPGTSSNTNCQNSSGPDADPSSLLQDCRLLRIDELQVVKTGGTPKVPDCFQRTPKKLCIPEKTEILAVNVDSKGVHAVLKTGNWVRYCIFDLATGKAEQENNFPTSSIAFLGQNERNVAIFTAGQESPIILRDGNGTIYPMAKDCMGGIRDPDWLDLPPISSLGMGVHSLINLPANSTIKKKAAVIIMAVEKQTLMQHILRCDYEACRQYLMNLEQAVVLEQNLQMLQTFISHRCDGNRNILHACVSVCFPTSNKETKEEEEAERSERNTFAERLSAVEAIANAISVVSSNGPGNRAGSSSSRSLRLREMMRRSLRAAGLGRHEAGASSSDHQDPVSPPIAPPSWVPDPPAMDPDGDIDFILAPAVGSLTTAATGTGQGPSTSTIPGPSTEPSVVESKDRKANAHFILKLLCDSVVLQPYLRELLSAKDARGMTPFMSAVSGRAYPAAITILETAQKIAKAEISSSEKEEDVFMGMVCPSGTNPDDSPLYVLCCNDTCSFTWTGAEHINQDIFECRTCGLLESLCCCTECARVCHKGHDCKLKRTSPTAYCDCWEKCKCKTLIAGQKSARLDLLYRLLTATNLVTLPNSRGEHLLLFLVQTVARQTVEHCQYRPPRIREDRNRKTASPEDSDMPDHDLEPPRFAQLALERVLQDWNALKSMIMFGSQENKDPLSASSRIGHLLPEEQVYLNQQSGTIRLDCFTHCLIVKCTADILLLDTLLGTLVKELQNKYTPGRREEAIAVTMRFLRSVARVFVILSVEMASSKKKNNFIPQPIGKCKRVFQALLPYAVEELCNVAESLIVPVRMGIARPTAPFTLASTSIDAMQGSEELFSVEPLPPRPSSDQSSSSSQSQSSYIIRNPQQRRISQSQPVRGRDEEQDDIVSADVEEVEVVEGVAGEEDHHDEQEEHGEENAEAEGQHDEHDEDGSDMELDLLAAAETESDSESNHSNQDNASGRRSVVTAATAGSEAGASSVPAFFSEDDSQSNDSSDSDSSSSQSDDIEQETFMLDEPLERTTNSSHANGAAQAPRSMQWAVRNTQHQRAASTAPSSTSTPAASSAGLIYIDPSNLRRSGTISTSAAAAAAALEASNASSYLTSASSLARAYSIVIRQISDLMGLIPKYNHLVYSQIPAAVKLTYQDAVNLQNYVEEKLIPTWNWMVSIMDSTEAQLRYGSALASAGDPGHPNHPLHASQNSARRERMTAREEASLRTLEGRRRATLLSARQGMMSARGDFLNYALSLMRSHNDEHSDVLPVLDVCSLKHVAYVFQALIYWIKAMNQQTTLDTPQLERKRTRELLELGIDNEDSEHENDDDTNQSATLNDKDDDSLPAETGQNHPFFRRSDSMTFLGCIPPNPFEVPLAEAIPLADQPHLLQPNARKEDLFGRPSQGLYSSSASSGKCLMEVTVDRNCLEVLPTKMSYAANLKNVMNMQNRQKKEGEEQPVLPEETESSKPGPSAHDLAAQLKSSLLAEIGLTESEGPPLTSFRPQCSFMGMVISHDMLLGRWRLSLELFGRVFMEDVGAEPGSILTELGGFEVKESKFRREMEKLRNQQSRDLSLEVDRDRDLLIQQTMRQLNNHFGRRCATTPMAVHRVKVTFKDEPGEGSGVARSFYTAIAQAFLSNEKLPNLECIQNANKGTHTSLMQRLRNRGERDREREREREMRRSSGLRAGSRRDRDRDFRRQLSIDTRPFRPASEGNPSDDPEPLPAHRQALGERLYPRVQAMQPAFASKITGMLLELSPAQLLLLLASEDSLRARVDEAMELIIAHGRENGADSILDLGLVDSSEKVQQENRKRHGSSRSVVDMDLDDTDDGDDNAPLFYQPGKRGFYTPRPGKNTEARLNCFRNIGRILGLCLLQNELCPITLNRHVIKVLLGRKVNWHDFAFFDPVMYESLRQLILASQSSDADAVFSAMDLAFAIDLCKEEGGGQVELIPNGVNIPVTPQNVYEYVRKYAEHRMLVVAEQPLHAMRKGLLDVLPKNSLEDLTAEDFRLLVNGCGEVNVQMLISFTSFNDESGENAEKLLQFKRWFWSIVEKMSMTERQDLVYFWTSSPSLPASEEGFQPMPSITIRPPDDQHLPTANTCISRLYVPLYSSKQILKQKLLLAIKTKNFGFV
Outline: as §1

Binder | phage ELISA signal ratio
LSYESAPWWPHMPAEF | 13.2
EWQWHNSVDWVPHKAT | 12.4
SQLSIMSLEAAPFTWE | 10.5
AWSMLDIANIKPWNPM | 18.4
DDIWPVSAVHAQPFMV | 21.2
MDVAAQPWIPIVPPEG | 28.6
NNQVMNVNATPYYWPT | 19.4
SKELSVNAIPFDPHWY | 4.24
VLDINAQPFHQSGFNH | 25.7
MNIDAREWSPASWEVH | 3.6
ALSMSAEPFHPMVNYV | 30.1
EWGSGWLNFQAAEFIV | 8.2
YGMSIDASSFVPYEFW | 17.8
EFLNVMAPSWVDITEW | 16.9
TGVEMMSYKAKPFYPE | 7.69
VMTLSPHATPYYPQMQ | 5.69
LSVAAPMFVPNNAVVS | 5.76
QMNVQAQEWWPAHMTF | 18.6
KLDVFAVPFLSSQHEY | 22.6
EALNIFSPMWEPQYVV | 19.5
ELSIWADAFQPHWHKV | 21.8

Molecular target: T1, TSG101 1-145 UEV (domain begin residue: …
Assay: as above
Outline: as §1

Binder | phage ELISA signal ratio
VSDLWWNPTWSSQETI | 9.75
NFNYPEQMYSYNPHWI | 20.4 ± 0.54
YQPNMASAPEWVWESH | 29.4
MQEAPYNPAWMEVPEL | 27.7
GPLHPTAPVWENMLKY | 15.7

Molecular target: T2, UEVLD 1-145 UEV (domain begin residue: …
Assay: as above
Outline: as §1

Binder | phage ELISA signal ratio
APFTLWESSMEALGEL | 23.3
WRQDLETESLMQWFLW | 15.2
EDHWWIASMWRDQAVQ | 18.1
ERFTLFQSSMDSILMF | 26
EFEWIDHFLGNMESGL | 8.99
LDWRMAPEWQWITHHL | 3.3
FDWRETLWESSQWMIA | 22.7
VPWSENQEWQWIFEAV | 29.3
EQDQDLEYRMHMEKWW | 19.8
HQWQGDWDHEHIMMYW | 24.1
LGQQYQMWEYMASLYN | 11.4
MSQDWPWPDLSWFDEP | 7.15

Molecular target: T3, UQCRB 8-111 UCR_14kD (domain begin …
Assay: as above
Outline: as §1

Binder | phage ELISA signal ratio
VLPDWMAQHAWEWTGH | 23.9
FMDMWHWQQLEDYMFL | 4.85

molecular target: UBA52 1-76 Ubiquitin (domain begin residue: 1, domain end residue: 76), P62987; assay: as above
Outline: as §1

Binder | phage ELISA signal ratio
MTVVEWWTDAQIAEWM | 12.5
EHMWDAQMWEWSWWDL | 15.1
DLHYDWSLEYWTSLLQ | 17.2
EMWVFTPAEWFQIYLN | 16.2

molecular target: VASP 1-114 WH1 (domain begin residue: 1, domain end residue: 114), P50552; assay: as above
Sequence (P50552 whole entry): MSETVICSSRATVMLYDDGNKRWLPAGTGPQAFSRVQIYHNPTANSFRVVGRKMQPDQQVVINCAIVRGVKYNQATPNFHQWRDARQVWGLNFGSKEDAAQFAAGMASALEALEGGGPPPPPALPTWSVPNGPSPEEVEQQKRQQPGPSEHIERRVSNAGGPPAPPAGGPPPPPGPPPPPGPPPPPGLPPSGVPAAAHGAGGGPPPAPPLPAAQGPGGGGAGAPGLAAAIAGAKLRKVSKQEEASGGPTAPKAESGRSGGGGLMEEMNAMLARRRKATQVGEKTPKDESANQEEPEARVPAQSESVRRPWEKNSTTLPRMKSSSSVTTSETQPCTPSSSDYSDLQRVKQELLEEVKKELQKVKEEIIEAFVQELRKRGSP
Outline: as §1

Binder | phage ELISA signal ratio
IQDWPELPEVMMHWTL | 9.17
PAWPPWPAEAVWEATK | 12.3
DPYWVWPDLPHNVSHP | 19.2

molecular target: UBE2V2 1-145 UQ_con (domain begin residue: 1, domain end residue: 145), Q15819; assay: as above
Sequence (Q15819 whole entry): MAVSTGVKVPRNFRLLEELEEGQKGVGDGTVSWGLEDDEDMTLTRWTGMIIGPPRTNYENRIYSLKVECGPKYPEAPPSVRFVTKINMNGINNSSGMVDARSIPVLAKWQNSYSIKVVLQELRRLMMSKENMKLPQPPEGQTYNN
Outline: as §1

Binder | phage ELISA signal ratio
QVGWWMELDHPFWWHQ | 8.59
TNSMPQWAQSQLAMYR | 21.3
YIDYTFFEDGYYRVIE | 5.72
FEHLEYSHPYLWEMYF | 5.45
DRNAEMAIRQYFMYHE | 8.43
SLEWWNDISHPYWWHQ | 6.28

molecular target: UBE2D2 1-147 UQ_con (domain begin residue: 1, domain end residue: 147), P62837; assay: as above
Sequence (P62837 whole entry): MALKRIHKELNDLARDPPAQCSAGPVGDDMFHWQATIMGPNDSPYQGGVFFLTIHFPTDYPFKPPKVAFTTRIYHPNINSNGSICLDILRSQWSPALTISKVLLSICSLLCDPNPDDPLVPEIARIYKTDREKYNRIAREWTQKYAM
Outline: as §1

Binder | phage ELISA signal ratio
WGHDWMMEWNTLQPMS | 4.08
